Most compounds without a hit are left out; they make up all but 1.8% or so of the library.
ClpP mod: qHTS Assay for Activators of ClpP. ATP-dependent Clp protease proteolytic subunit (Bacillus subtilis (strain 168)), P80244. purified B. subtilis ClpP, FRET peptide cleavage, 20 min. Potency, µM (doses to about 57.5 µM). 1.9% of 340,000 active; active means well fitted falling curve with a large enough effect; inconclusive means small, poorly fitted or top-dose-only effect; inactive means no such curve, though single readings can be large or run the other way; further: the source files actives as falling curves though it sought activators and does not explain the sign; nearly all actives have a fitted effect of over 65% in size
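Buffer: 100 mM Tris/HCl pH8, 100 mM KCl, 0.05% low protease BSA, 2.5% glycerol, 0.01% Tween-20. ClpP 10 microg/mL final; 20 min RT; delta FRET normalized to ADEP and DMSO controls.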
Mito fusion act: qHTS Assay for Small Molecule Inhibitors of Mitochondrial Division or Activators of Mitochondrial Fusion | AID 485298, 2010 | S. cerevisiae fusion-defective mutant growth rescue, CellTiterGlo 48 h | Potency, µM (titrated, usually from 46.1 µM), hits mostly activators | 0.23% of 320,000 active; further: nearly all actives have a fitted effect of over 45% in size
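Yeast fusion mutant, YPEG (non-fermentable carbon), compound, 48 h at 37C non-permissive; CellTiterGlo added, 10 min RT, luminescence read. Rescued growth = division inhibition.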
AT treatment: qHTS Assay for Identifying a Potential Treatment of Ataxia-Telangiectasia | AID 485349, 2010 | 0.19% of 320,000 active | F2112 A-T fibroblasts, KAP-1 phosphorylation AlphaLISA; neocarzinostatin DNA damage 30 min before lysis | Potency, µM (highest dose often 57.5 µM), actives largely listed as activators; further: nearly all actives have a fitted effect of over 45% in size
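hTERT-immortalized A-T patient fibroblasts (F2112), 500 cells/well in OPTI-MEM, 1% FBS, got compounds for 60 min, then NCS for 30 min at 37C. Lysates were then assayed for phospho-KAP-1 by AlphaLISA (anti-pKAP1 donor, anti-KAP1 acceptor beads), 6 hr at 25C.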
MBNL1 CUG block: qHTS Assay for Inhibitors of MBNL1-poly(CUG) RNA binding. AID 2675, 2010. Potency, µM (highest dose often 57.5 µM), actives largely listed as inhibitors. 0.036% of 280,000 active. TR-FRET MBNL1-His/biotin-(CUG)12 binding, 665/545 ratio; active means well fitted inhibition curve with a large enough effect in the signal ratio, with a control signal flat, not every such curve was filed as active; inconclusive means small, poorly fitted or top-dose-only effect, or effect the other way, or a change in a side signal; inactive means no such curve, though single readings can be large or run the other way; the % refers to the signal ratio
Target sequence (Q9NR56 whole entry, looked up): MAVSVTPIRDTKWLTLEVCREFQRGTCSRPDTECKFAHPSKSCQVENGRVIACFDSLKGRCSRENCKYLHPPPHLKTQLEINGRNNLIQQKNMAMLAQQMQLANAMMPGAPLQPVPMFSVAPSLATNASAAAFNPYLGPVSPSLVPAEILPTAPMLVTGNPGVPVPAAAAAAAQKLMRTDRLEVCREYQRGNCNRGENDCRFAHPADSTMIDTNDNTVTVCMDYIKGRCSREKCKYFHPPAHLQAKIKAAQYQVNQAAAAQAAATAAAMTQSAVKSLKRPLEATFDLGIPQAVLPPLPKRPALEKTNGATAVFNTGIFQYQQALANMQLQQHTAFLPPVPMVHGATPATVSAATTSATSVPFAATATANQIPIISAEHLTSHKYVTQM
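Compound titration spanned 92 nM–58 uM against the MBNL1-His/biotin-(CUG)12 complex. After 60 min at room temperature with 5 nM streptavidin-XL665 and 0.055 ng/ul terbium anti-His, ratiometric 665/545 nm emission (Ex 340 nm) normalized to controls.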
Glioma ERSR ind: qHTS for Inducers of the Endoplasmic Reticulum Stress Response (ERSR) in Human Glioma: qHTS; Potency, µM, usual class: activators; AID 602332, 2012; U87-MG GRP78 promoter luciferase reporter, 16 h; 0.02% of 420,000 active; further: series mostly up to about 76 µM; nearly all actives have a fitted effect of over 35% in size
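Stably transfected U87-MG human glioma cells carrying a GRP78-based luminescent sensor were seeded at 1000 cells/well, pin-dosed with compounds and incubated 16 h. Luciferase reagent was then added, and end-point luminescence was read after 10 min at room temperature.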
TCR activator: Activators of T cell receptors: qHTS campaign; Potency, µM (series often up to 9.22 µM), usual class: activators; primary human leukocytes, anti-CD3, IL-2 HTRF, 48 h; AID 504894, 2011; 330,000 tested, under 10 active
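Primary human leukocytes were stimulated with a-CD3 beads plus compounds for 48 hr without co-stimulation; secreted IL-2 was quantified by HTRF using a-IL-2-K (europium cryptate) and a-IL-2-d2, excited at 320nm with acceptor emission read at 665nm.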
A number is an active result; - = inactive; ? = inconclusive; . = no result given; [ ] = another dose, or the depositor's remark. Unless noted, the call rests on the fitted dose curve; in most records, active means well fitted curve in the direction sought with a large enough effect; inconclusive means small, poorly fitted or top-dose-only effect, or another doubt; inactive means no such curve, though single readings can be large; an effect the other way counts as inactive or inconclusive.

SMILES	ClpP mod	Mito fusion act	AT treatment	MBNL1 CUG block	Glioma ERSR ind	TCR activator
COCCCNC(=O)c1oc2c(c1C)-c1nn(Cc3ccc(Cl)cc3)cc1CC2	32µM	.	.	.	-	.
CCC1C(=O)NCCN1Cc1ccc2c(c1)CN(Cc1ccc(OC)cc1OC)CCO2 (configuration not stated)	.	.	.	.	-	.
Cc1ccccc1S(=O)(=O)Oc1ccccc1C(=O)Oc1ccccc1	25.1µM	-	-	-	-	-
COC(=O)C(NS(=O)(=O)CCl)C(C)C (configuration not stated)	.	.	.	.	-	.
Cc1ccc(C(=O)Nc2ccc3c(c2)nc2n3CCSC2)cc1	-	-	-	-	-	-
CC(C)Cc1nc2oc3c(NCC4CCCO4)ncnc3c2c2c1CCC2 (configuration not stated)	?	-	-	-	-	-
CN1CCN(c2ccc(-c3ccc4ccccc4n3)cc2)CC1	.	-	-	-	-	-
CCn1c(-c2ccccc2F)nc2cc(NC(C)=O)cc(C(=O)NCc3ncc(C)[nH]3)c21	.	.	.	.	-	.
Cc1cc(N2CCN(c3ccc(F)cc3)CC2)n2cnnc2n1	-	.	.	.	-	.
CCN(CC(=O)NCc1ccc(F)cc1)C(=O)/C=C/c1ccc(OC)cc1	.	-	-	-	-	-
CC(C)CCNC(=O)c1cnc2sc(N3CCCCCC3)nn2c1=O	12.6µM	.	.	.	-	.
O=C(c1nc2nc(-c3ccc(Cl)cc3)cc(C(F)(F)F)n2n1)N1CCOCC1	18µM	-	-	?	-	-
CC(=O)c1ccc(-c2ccc(C3C4C=CCCC4(C)C(=O)N3Cc3ccccc3)c(F)c2)cc1 (configuration not stated)	.	.	.	.	-	.
COc1cccc(N=Nc2c(N)[nH]n3c(=O)cc(-c4ccccc4)nc23)c1	-	-	-	-	-	-
Cc1cc(C)n2nc(C(=O)N3CCCC(N4CCN(c5ccccc5C)CC4)C3)cc2n1 (configuration not stated)	28.2µM	-	-	-	-	-
CC(Nc1oc(-c2ccco2)nc1C#N)c1ccccc1 (configuration not stated)	7.9µM	?	-	-	-	-
Cc1ccc(CN2[C@H]3CCCC[C@@H]3OCCS2(=O)=O)cc1	-	.	.	.	-	.
CCC(C)NC(=O)c1[nH]c2cc(OC)ccc2c1Sc1ccc(C)cc1 (configuration not stated)	28.2µM	.	.	.	-	.
O=[N+]([O-])c1ccc(NC(=S)N2CCN(c3ccc(F)cc3)CC2)cc1	18µM	-	-	-	-	-
CCOc1ccc(-n2c(C)nc3cc(C(=O)NCCCN4CCOCC4)ccc32)cc1	32µM	-	-	-	-	-
CCCCC(=O)Nc1nc(-c2ccc(S(=O)(=O)N3CCOCC3)cc2)cs1	28µM	-	-	-	-	-
CCOC(=O)C1(Cc2cccc(Cl)c2)CCCN(C(=O)c2cc(C)[nH]n2)C1 (configuration not stated)	28µM	-	-	-	-	-
Cc1cc(C)n(-c2nc(NCCO)c3c4c(sc3n2)CCCC4)n1	-	-	-	-	-	-
CN(C)c1ccc(-c2nc(-c3cccs3)c(-c3cccs3)[nH]2)cc1	11.2µM	.	.	.	-	.
O=C(Cn1c(-c2cccs2)cc2cc(F)ccc21)NCCCN1CCN(c2ccc(F)cc2)CC1	32µM	.	.	.	-	.
Cc1ccc(N2CCN(Cc3nnc(-c4ccccc4F)o3)CC2)c(C)c1	-	.	.	.	-	.
NS(=O)(=O)c1cccc(NC(=O)c2cc(-c3cccs3)nc3ccccc23)c1	-	-	-	.	-	-
COc1ccc(/C=N/NC(=O)c2ccccc2)cc1CN1CCN(c2ccc(F)cc2)CC1	-	-	-	-	-	-
Cc1ccc(-c2cc(-c3ccc4c(c3)OCO4)c(C#N)c(N)n2)o1	35.5µM	-	-	?	-	-

High-throughput results from PubChem BioAssay.
